Measured values reported in ChEMBL document CHEMBL3988442, “University of Dundee, Small-Polar-MMV Screening Library” (2021).
For some assays here: Potency and affinity values are given separately.

Columns and labels:
Parameters in all cases: scale not given: direction of the effect not stated beside the values
[1] = target: Protein translocase subunit SecA (Escherichia coli (strain K12)) (UniProt P10408); assay: Assay to Identify E. coli SecA ATPase Inhibitors; assay type: functional; conditions: 30 µM
Sequence of Protein translocase subunit SecA (Escherichia coli (strain K12)) (P10408 whole entry): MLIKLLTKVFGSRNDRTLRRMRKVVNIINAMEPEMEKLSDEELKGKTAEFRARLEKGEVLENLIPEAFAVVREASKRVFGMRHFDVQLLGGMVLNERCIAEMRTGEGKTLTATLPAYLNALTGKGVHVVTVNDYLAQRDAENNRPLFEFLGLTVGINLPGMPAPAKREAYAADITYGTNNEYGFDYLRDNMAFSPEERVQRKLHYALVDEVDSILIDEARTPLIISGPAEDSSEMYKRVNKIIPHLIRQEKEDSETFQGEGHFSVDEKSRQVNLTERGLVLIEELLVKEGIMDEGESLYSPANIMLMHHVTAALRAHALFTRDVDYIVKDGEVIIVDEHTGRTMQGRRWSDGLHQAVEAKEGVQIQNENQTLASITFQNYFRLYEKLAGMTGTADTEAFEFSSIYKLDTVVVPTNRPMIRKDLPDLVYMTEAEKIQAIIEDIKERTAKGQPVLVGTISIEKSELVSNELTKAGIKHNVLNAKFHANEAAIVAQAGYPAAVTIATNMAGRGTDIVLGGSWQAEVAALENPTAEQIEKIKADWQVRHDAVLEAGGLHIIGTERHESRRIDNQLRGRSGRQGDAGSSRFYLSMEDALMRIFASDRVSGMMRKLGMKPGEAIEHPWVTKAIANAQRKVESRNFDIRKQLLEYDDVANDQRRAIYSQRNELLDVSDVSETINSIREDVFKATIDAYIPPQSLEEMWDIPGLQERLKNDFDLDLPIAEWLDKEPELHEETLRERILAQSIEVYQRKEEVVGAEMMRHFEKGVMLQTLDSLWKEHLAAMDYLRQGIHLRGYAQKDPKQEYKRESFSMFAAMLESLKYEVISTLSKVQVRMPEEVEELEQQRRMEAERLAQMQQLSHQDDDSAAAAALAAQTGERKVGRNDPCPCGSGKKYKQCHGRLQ

[2] = target: T1, Ubiquitin-activating enzyme e1, putative (Leishmania donovani (strain BPK282A1)) (UniProt E9BSI1); assay: Leishmania donovani Ubiquitin Activating Enzyme (LdE1); assay type: functional; conditions: 30 µM
T1 sequence (whole entry): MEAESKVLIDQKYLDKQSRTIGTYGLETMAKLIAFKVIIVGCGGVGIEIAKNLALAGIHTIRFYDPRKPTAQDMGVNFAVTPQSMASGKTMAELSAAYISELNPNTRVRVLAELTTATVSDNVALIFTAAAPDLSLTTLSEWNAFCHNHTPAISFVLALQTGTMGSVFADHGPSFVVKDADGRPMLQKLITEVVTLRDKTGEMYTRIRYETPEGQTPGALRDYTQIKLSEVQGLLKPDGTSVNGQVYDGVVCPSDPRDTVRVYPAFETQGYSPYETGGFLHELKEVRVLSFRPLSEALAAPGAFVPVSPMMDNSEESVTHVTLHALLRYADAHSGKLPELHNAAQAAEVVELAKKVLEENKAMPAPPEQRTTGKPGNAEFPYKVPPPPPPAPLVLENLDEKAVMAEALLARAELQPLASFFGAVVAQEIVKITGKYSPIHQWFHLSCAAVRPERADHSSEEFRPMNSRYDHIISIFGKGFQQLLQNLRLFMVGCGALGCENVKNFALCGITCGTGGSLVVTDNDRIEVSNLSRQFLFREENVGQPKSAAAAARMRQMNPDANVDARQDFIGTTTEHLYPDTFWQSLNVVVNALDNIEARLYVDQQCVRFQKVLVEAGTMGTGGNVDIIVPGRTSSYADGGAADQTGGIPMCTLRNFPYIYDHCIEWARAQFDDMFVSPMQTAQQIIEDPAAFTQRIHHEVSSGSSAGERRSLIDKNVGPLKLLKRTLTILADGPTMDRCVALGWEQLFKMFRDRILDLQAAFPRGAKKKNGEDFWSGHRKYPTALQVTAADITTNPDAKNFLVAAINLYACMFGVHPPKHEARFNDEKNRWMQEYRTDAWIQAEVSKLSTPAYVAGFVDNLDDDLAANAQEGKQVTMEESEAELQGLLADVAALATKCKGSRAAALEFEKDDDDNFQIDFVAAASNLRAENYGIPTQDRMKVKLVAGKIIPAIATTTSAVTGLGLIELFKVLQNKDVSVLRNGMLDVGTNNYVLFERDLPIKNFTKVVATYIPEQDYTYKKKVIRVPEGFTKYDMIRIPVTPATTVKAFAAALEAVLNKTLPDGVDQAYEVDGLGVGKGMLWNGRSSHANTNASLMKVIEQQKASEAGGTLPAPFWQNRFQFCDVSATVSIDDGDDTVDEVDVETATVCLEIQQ

[3] = target: AMP-activated protein kinase, AMPK (Homo sapiens) (UniProt P54646+O43741+P54619+Q9UGJ0+Q9Y478+Q13131+Q9UGI9); assay: AMP-dependent Kinase enzyme assay. An in vitro enzyme assay that detects ADP turnover that is directly proportional to AMPK activity. This uses naive AMPK that is activated during the assay with MK-8722; assay type: functional; conditions: 30 µM
[4] = target: Sialic acid-binding Ig-like lectin 9 (Homo sapiens) (UniProt Q9Y336); assay: Hs-Siglec9 ALPHAscreen SOP 20170721; conditions: 10 µM
Sequence of Sialic acid-binding Ig-like lectin 9 (Homo sapiens) (Q9Y336 whole entry): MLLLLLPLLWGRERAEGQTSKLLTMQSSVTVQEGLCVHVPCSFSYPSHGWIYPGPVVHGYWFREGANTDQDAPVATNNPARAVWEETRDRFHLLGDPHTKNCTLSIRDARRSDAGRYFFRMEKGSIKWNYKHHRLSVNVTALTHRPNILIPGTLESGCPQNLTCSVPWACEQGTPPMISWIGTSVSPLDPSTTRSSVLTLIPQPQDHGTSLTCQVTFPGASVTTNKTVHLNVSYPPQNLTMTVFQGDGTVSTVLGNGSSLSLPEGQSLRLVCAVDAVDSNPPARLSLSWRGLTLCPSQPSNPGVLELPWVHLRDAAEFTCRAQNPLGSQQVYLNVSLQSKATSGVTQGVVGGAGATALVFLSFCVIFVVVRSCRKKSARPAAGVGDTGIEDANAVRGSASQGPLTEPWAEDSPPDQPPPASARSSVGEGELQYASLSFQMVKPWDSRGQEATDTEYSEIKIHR

[5] = test system: Trypanosoma cruzi; assay: Trypanosoma cruzi phosphomannomutase and mannose-1-phosphate guanylyltransferase assay; assay type: functional; conditions: 10 µM
[6] = target: T2, Arginase-2, mitochondrial (Homo sapiens) (UniProt P78540); assay: in vitro enzyme assay to detect the production of urea directly proportional to the activity of Arginase II; assay type: functional; conditions: 33.3 µM; also: in the data most compounds retested in dose-response had high values
T2 sequence (whole entry): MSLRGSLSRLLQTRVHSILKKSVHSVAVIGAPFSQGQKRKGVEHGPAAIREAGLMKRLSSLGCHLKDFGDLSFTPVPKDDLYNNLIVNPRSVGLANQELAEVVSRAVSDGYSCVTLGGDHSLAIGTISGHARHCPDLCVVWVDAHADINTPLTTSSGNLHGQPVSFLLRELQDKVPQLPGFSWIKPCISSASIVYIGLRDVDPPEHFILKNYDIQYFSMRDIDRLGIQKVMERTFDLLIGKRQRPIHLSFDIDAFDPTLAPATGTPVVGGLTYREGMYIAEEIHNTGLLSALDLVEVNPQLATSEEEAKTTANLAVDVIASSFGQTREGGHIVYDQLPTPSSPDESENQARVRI

[7] = target: T3, Proteasome subunit beta (Trypanosoma cruzi) (UniProt O96673); assay: Trypanosoma cruzi proteasome chymotrypsin-like activity (TcProtChymo) assay.; also: in the data most compounds retested in dose-response had high values; assay type: functional; conditions: 9.37 µM
T3 sequence (whole entry): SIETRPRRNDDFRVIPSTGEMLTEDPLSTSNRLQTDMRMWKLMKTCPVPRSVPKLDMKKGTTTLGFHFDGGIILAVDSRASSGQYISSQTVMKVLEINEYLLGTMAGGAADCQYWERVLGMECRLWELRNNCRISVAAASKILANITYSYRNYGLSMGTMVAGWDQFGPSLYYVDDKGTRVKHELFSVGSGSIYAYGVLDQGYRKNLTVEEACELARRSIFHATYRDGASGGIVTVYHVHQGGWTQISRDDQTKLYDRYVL

[8] = organism: Homo sapiens; assay: To identify inhibition of the IFN signalling (Jak-Stat) pathway via expression of an eGFP reporter gene under the control of an IFN-stimulated response element (ISRE) containing MxA promoter.; assay type: functional; conditions: 30 µM
[9] = target: T4, Tyrosyl-tRNA synthetase, putative (Trypanosoma cruzi (strain CL Brener)) (UniProt Q4DSP6); assay: Trypanosoma cruzi tyrosyl tRNA synthetase (TcYRS) _High Tyrosine SOP; assay type: functional; conditions: 30 µM; also: in the data most compounds retested in dose-response had high values
T4 sequence (whole entry): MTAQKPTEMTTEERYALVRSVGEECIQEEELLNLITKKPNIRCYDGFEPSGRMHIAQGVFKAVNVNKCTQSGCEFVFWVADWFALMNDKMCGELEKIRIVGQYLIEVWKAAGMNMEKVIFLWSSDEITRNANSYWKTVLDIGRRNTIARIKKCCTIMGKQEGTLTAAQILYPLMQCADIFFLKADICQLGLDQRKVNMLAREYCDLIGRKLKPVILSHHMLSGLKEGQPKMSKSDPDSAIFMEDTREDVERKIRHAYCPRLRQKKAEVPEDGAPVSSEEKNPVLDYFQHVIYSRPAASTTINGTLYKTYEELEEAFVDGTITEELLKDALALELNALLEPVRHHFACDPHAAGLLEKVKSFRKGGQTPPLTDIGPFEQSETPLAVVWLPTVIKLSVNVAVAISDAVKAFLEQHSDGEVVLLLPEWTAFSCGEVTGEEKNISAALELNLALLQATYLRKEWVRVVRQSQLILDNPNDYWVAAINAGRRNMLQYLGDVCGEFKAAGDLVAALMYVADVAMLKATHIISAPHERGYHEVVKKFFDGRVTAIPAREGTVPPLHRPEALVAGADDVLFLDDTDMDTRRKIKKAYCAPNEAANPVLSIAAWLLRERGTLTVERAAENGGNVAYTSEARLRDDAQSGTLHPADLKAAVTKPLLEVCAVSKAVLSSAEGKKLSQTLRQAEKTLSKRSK

[10] = target: T4, Tyrosyl-tRNA synthetase, putative (Trypanosoma cruzi (strain CL Brener)); assay: Trypanosoma cruzi tyrosyl tRNA synthetase (TcYRS) SOP; assay type: functional; conditions: 30 µM
[11] = target: Chromo domain-containing protein 1 (Saccharomyces cerevisiae (strain ATCC 204508 / S288c) (Baker's yeast)) (UniProt P32657); assay: ScCHD-1 Enzyme Inhibition Assay; assay type: functional; conditions: 30 µM; also: in the data most compounds retested in dose-response had high values
Sequence of Chromo domain-containing protein 1 (Saccharomyces cerevisiae (strain ATCC 204508 / S288c) (Baker's yeast)) (P32657 whole entry, the tested form may be a part): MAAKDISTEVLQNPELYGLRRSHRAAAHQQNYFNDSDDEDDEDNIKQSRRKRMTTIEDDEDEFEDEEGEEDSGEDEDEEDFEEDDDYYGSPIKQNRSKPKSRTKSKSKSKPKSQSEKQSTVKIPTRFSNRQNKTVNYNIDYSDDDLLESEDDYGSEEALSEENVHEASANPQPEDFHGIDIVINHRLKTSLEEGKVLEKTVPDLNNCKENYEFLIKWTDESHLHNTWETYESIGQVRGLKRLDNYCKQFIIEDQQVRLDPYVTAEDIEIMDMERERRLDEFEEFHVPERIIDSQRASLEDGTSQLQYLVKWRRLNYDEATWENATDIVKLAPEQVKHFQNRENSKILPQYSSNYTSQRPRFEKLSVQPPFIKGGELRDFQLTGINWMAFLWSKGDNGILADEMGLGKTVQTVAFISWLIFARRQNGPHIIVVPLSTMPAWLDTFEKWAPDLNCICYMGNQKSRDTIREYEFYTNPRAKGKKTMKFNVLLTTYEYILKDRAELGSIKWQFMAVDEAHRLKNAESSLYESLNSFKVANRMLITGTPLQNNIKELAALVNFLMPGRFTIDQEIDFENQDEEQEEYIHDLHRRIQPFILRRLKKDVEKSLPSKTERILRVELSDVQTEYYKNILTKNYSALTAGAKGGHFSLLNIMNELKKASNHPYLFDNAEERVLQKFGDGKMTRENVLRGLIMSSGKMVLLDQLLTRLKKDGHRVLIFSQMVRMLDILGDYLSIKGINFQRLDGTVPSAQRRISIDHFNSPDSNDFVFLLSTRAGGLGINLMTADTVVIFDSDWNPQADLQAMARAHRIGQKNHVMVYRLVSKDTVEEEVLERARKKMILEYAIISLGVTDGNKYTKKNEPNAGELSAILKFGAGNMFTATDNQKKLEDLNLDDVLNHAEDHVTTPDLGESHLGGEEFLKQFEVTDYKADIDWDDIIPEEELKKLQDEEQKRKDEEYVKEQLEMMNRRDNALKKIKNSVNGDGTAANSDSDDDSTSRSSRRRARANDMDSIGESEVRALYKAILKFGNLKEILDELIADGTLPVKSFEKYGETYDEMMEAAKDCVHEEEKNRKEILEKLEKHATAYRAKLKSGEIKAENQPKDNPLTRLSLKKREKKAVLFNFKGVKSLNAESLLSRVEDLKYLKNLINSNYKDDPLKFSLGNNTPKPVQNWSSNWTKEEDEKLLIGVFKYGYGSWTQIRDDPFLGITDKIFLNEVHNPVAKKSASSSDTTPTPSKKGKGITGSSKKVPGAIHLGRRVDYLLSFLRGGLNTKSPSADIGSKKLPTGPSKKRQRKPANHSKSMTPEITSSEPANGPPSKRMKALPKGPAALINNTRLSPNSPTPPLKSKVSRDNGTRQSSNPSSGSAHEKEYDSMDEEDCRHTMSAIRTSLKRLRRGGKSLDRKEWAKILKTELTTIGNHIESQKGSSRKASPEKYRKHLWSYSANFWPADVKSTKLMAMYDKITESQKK

Compound | Percent Effect [1] [%] | Percent Effect [2] [%] | Percent Effect [3] [%] | Percent Effect [4] [%] | Percent Effect [5] [%] | Percent Effect [6] [%] | Percent Effect [7] [%] | Percent Effect [8] [%] | Percent Effect [9] [%] | Percent Effect [10] [%] | Percent Effect [11] [%]
Cc1nc(C)n(CC2CCCN(CCNC(=O)OC(C)(C)C)C2)n1 (configuration not stated) | -0.765 | 2.6 | 5.46 | 11.6 | 1.67 | 5.26 | 5.9 | 9.69 | 2.86 | 0 | -4.66
Cc1cc(N2CCC(N(C)C(=O)Nc3ccccc3)CC2)nc(C)n1 | -4.81 | 8.22 | 12.3 | -3.15 | -1.18 | 6.36 | 12.8 | 6.79 | 4.3 | 10 | -2.89
CNc1oc(-c2cc(S(=O)(=O)N3CCCCCC3)c(C)o2)nc1C#N | -5.54 | -9.33 | 2.78 | 2.42 | 5.5 | -3.35 | 11.3 | 8.06 | 1.06 | 10.3 | -7.07
CCc1nc2n(n1)CC(NCC(=O)Nc1cc(C)on1)CC2 (configuration not stated) | -7.96 | 5.06 | -1.49 | 2.07 | -7.27 | 0.38 | 17.1 | 22.4 | -3.45 | -8.86 | -4.18
Cc1cccc(N2CCN(CCNC(=O)c3ccnn3C)CC2)c1 | 0.195 | 5.41 | -1.81 | -4.27 | -4.88 | 3.75 | 14.6 | 6.3 | 9.9 | 11 | 5.87
c1csc(-c2nc(CN3CCOC(Cn4cncn4)C3)co2)c1 (configuration not stated) | -2.48 | 10.8 | -9.47 | -3.91 | -0.0943 | -6.01 | 20.4 | 9.28 | 9.36 | 18.5 | -5.77
CC(C)N1CCc2c(C#N)c(NCc3ccco3)n3cnnc3c2C1 | -3.81 | 7.89 | 6.37 | -3.12 | -3.8 | 3.55 | 15.4 | -16.1 | 1.06 | 7.79 | -9.63
CCC(C)(C)NC(=O)CN(C)C(c1cccc(F)c1)c1ccccn1 (configuration not stated) | 0.66 | 2.6 | 9.59 | 15.1 | -3.56 | 3.56 | 0.845 | 36.6 | 5.83 | 7.32 | -2.33
Cc1nn(C)c(C)c1C1CCCN1C(=O)CCNc1ncccn1 (configuration not stated) | -5.59 | 18.4 | -8.92 | 11.3 | 5.32 | -8.63 | -1.1 | -2.96 | 3.45 | 18.5 | -4.96
COc1ccc(CN(Cc2cncn2C)CC2CCCO2)cc1OC (configuration not stated) | -3.49 | 12.2 | 11.9 | 0.383 | -2.37 | 3.94 | 9.52 | -8.46 | 5.38 | 11.7 | -15
O=C(NCCNc1ccc(C(F)(F)F)cn1)c1cncc(Br)c1 | 1.84 | 15.6 | 50.8 | -7 | -4.8 | 3.58 | 12.5 | 27.5 | 13.3 | 30.6 | -20.7
COc1ccccc1CNC(=O)C1=NN(c2ccc(C)cc2)C(=O)CN1 | -2.03 | 13.5 | -0.556 | 34.6 | -3.62 | -0.248 | 15.2 | 98.2 | -6.45 | -3.7 | -2.26
Cc1ncsc1CN1C[C@@H]2COC[C@]2(C(=O)NCC2CC2)C1 | -0.435 | 0 | 8.5 | 2.51 | -4.33 | 5.83 | -1.15 | 25.1 | 2.13 | 1.28 | 10.8
Cc1ccccc1-n1ncc(C(=O)N2CCCC2c2cnn(C)c2)c1C (configuration not stated) | -1.92 | 10.8 | -5.91 | -5.79 | 7.71 | -0.924 | 5.57 | -8.29 | 3.96 | 18.3 | -5.96
CCc1nc(CN(C)CC2CCN(CCO)CC2)no1 | 0.69 | 2.7 | -8.99 | 9.52 | 6.56 | 10 | -1.55 | -14.8 | 2.65 | 9.76 | -0.692
CC(C)CS(=O)(=O)N1C[C@H]2C[C@H](C(=O)NCc3ccccc3)[C@@H](C1)O2 | 1.12 | 9.33 | 4.22 | -2.68 | -10 | 0.88 | 13.3 | 2.72 | 3.17 | 2.56 | -5.74
CNC(=O)[C@H]1C[C@@H]2CN(C(=O)c3ccco3)C[C@@H]2N1S(C)(=O)=O | -2.51 | 13.3 | -0.761 | -3.21 | 3.48 | 90.5 | 12.7 | -4.85 | 6.25 | 17.5 | -6.67
COc1ccc(OCc2nc(C(=O)N3CC(O)C3)co2)cc1 | -5.91 | 5.41 | 4.37 | 4.07 | 1.74 | 1.43 | 3.28 | 2.54 | 4.76 | 2.44 | -0.668
c1ccc(-n2ncc(CNCC3CCCN3c3cccnn3)n2)cc1 (configuration not stated) | -3.03 | -28.9 | -19.7 | 8.84 | 11.7 | -5.4 | -3.64 | 6.81 | 12.3 | 18.5 | 0.0713
COCCc1noc(CN(C)C2CCCN(c3ccc(C)nn3)C2)n1 (configuration not stated) | -2.39 | 2.67 | -6.26 | 0.801 | 3.41 | 1.56 | 11.9 | -8.02 | 4.92 | 6.17 | -2.05
CC(=O)c1cccc(S(=O)(=O)N2CSCC2C(=O)NCC(F)(F)F)c1 (configuration not stated) | -3.05 | 3.8 | 7.23 | 3.21 | -0.103 | -7.1 | 10.5 | 2.46 | 9.38 | 22.8 | -23.2
N#Cc1ccc(OCCCN2CCc3cncnc3C2)cc1 | -5.04 | 5.06 | -14.8 | 5.6 | -3.68 | -3.04 | -6.14 | 18.3 | -0.493 | 11.4 | -4.55
